Source: PubChem BioAssay (Tox21)
Several values for one entry are separate records, joined by “and”; a condition that tells them apart may be missing. Identical values can stand only once. Records with an inconclusive call do not appear. Activity calls are given as the source filed them. Unless noted, calls come from the whole dose curve; as a rule, active = well fitted curve in the direction sought with a large enough effect in the repeat runs; inconclusive = weak or mixed curves; inactive = no such curve, though single readings can be large; an effect the other way counts as inactive or inconclusive.

Assays:
[1] = qHTS RealTime-Glo MT Cell Viability Assay in HEK293 cells - 0 hour (AID 1224880); note: top concentration of the series differs between compounds; nearly all actives have a fitted effect of over 45% in size
How it was run: (§1)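 Nonlytic bioluminescent viability monitoring. HEK293 at 600 cells/well with reagent; 5 h settle; compound transfer by pintool; plates held at 37 C and read at set time points.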

[2] = A CellTox Green Cytotoxicity Assay to monitor cytotoxicity in HEK293 cells - 32 hour (AID 1224881); note: nearly all actives have a fitted effect of over 40% in size
How it was run: (§2)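 Cytotoxicity was tracked continuously in HEK293 cells by a DNA-binding dye excluded from viable cells. Compounds were transferred in DMSO 5 h after seeding; fluorescence was recorded at intervals up to 40 h.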

[3] = A CellTox Green Cytotoxicity Assay to monitor cytotoxicity in HepG2 cells - 0 hour (AID 1224882); note: nearly all actives have a fitted effect of over 35% in size
How it was run: (§3)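 Real-time, homogeneous cytotoxicity readout: dead-cell DNA staining by CellTox Green in HepG2 monolayers, fluorescence measured at timed intervals up to 40 h of continuous compound exposure.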

[4] = A CellTox Green Cytotoxicity Assay to monitor cytotoxicity in HepG2 cells - 32 hour (AID 1224883); note: nearly all actives have a fitted effect of over 50% in size
How it was run: as §3

[5] = A CellTox Green Cytotoxicity Assay to monitor cytotoxicity in HEK293 cells - 8 hour (AID 1224884); note: nearly all actives have a fitted effect of over 35% in size
How it was run: as §2

[6] = qHTS RealTime-Glo MT Cell Viability Assay in HepG2 cells - 16 hour (AID 1224885); note: nearly all actives have a fitted effect of over 50% in size
How it was run: (§4)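 Compound treatment began 5 h after plating HepG2 cells (600/well) with NanoLuc luciferase and prosubstrate. Plates stayed at 37 C for 40 h; luminescence was captured at six time points, 0 h through 40 h.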

[7] = qHTS RealTime-Glo MT Cell Viability Assay in HEK293 cells - 24 hour (AID 1224886); note: top concentration of the series differs between compounds; nearly all actives have a fitted effect of over 50% in size
How it was run: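 Quantitative high-throughput screen of the Tox21 10K library in HEK293: cells and RealTime-Glo reagents plated together, compound added at 5 h, luminescence monitored through 40 h at 37 C.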

[8] = qHTS RealTime-Glo MT Cell Viability Assay in HEK293 cells - 8 hour (AID 1224887); note: top concentration of the series differs between compounds; nearly all actives have a fitted effect of over 50% in size
How it was run: as §1

[9] = A CellTox Green Cytotoxicity Assay to monitor cytotoxicity in HEK293 cells - 16 hour (AID 1224888); note: nearly all actives have a fitted effect of over 35% in size
How it was run: as §2

[10] = qHTS RealTime-Glo MT Cell Viability Assay in HepG2 cells - 0 hour (AID 1224889); note: nearly all actives have a fitted effect of over 50% in size
How it was run: as §4

[11] = A CellTox Green Cytotoxicity Assay to monitor cytotoxicity in HepG2 cells - 8 hour (AID 1224890); note: nearly all actives have a fitted effect of over 45% in size
How it was run: as §3

[12] = qHTS assay to identify small molecule antagonists of the estrogen receptor alpha (ER-alpha) signaling pathway using the BG1 cell line in the presence of 0.1 nM 17-beta-estradiol - cell viability counter screen (AID 1259241); note: nearly all actives have a fitted effect of over 40% in size
How it was run: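 Cytotoxicity counter-screen: live-cell protease activity measured by fluorescence (30 min reagent step) in the same wells. Cells were VM7Luc4E2 with endogenous ER-alpha and ERE-driven luciferase, treated 22 hr at 37C alongside 0.1 nM 17beta-estradiol final.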

[13] = qHTS assay to identify small molecule antagonists of the androgen receptor (AR) signaling pathway using the MDA cell line in the presence of 0.5 nM R1881 - cell viability counter screen (AID 1259242); note: nearly all actives have a fitted effect of over 45% in size
How it was run: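 Cytotoxicity toward MDA-kb2 cells is measured by CellTiter-Fluor live-cell protease fluorescence after 16 hr compound exposure at 37C in the presence of 0.5 nM R1881 stimulator.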

[14] = target: Estrogen receptor (Homo sapiens) (UniProt P03372); experiment: qHTS assay to identify small molecule antagonists of the estrogen receptor alpha (ER-alpha) signaling pathway using the BG1 cell line in the presence of 0.1 nM 17-beta-estradiol (AID 1259244); note: nearly all actives have a fitted effect of over 50% in size
Chain of Estrogen receptor (Homo sapiens) (P03372 whole entry, looked up): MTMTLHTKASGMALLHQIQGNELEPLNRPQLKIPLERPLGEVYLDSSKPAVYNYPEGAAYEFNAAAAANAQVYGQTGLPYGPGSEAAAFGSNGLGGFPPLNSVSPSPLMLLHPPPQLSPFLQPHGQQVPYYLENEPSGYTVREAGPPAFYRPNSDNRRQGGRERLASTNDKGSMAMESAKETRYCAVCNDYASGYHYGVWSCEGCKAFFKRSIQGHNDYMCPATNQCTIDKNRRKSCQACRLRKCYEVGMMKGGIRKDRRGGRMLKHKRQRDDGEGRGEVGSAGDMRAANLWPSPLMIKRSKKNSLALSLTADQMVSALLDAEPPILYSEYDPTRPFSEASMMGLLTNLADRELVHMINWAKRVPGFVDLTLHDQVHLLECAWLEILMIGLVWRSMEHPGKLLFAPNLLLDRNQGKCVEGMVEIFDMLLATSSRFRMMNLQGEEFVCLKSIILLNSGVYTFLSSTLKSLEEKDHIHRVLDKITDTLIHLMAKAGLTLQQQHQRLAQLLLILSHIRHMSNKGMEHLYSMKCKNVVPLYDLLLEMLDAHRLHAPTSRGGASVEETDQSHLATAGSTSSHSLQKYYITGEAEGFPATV
How it was run: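 After 5 days in hormone-depleted medium (charcoal-stripped serum, no phenol red), VM7Luc4E2 cells were seeded, incubated 24 h, then co-treated with compound and 0.1 nM (final) estradiol for 22 h before luminescence detection.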

[15] = qHTS assay to identify small molecule phospholipidosis (PLD) inducers (AID 1259344; active = well fitted curve in the direction sought with a large enough effect; an effect the other way counts as inactive or inconclusive)
How it was run: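 Quantitative HTS in HepG2: compound plus LipidTOX Red dye for 24 h, paraformaldehyde fixation with Hoechst 33342, widefield high-content imaging; amiodarone as positive and DMSO as negative control.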

[16] = qHTS assay to identify small molecule HDAC inhibitors (AID 1259364); note: nearly all actives have a fitted effect of over 45% in size; note: potency is the fitted concentration of half-maximal effect; for activity change, negative = inhibition: top concentration of the series differs between compounds
How it was run: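 Homogeneous cell-based luminescent assay of endogenous class I/II HDAC activity; HCT-116 cells, 2 h compound exposure, 30 min HDAC-Glo development at RT.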

[17] = qHTS assay to identify small molecule agonists of the sonic hedgehog signaling (Shh) pathway - cell viability counter screen (AID 1259366); note: nearly all actives have a fitted effect of over 50% in size
How it was run: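 Cytotoxicity counter screen: CellTiter-Fluor reagent added after 23 h compound exposure, then 1 h at 37C and fluorescence read. Cells were 3T3 Gli1-Luc, seeded 2,000 per well and dosed 4 h post-plating.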

[18] = qHTS assay to identify small molecule antagonists of the sonic hedgehog signaling (Shh) pathway - cell viability counter screen (AID 1259367); note: nearly all actives have a fitted effect of over 55% in size
How it was run: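 Seed 3T3 Gli1-Luc cells at 2,000 per well; incubate 4 hr; add compound in DMSO, then conditioned medium; incubate at 37C with 5% CO2; add CellTiter-Fluor after 23 hr; read fluorescence 1 hr later.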

[19] = qHTS assay to identify small molecule HDAC inhibitors - cell viability counter screen (AID 1259365)
How it was run: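 CellTiter-Glo luminescence (30 min, room temperature) reported viability after a 2 h compound exposure at 37 C. Cells: wild-type HCT-116, 1,500 per well, seeded the night before.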

[20] = target: Androgen receptor (Homo sapiens) (UniProt P10275); experiment: qHTS assay to identify small molecule antagonists of the androgen receptor (AR) signaling pathway using the MDA cell line in the presence of 0.5 nM R1881 (AID 1259243); note: nearly all actives have a fitted effect of over 50% in size
Chain of Androgen receptor (Homo sapiens) (P10275 whole entry, looked up): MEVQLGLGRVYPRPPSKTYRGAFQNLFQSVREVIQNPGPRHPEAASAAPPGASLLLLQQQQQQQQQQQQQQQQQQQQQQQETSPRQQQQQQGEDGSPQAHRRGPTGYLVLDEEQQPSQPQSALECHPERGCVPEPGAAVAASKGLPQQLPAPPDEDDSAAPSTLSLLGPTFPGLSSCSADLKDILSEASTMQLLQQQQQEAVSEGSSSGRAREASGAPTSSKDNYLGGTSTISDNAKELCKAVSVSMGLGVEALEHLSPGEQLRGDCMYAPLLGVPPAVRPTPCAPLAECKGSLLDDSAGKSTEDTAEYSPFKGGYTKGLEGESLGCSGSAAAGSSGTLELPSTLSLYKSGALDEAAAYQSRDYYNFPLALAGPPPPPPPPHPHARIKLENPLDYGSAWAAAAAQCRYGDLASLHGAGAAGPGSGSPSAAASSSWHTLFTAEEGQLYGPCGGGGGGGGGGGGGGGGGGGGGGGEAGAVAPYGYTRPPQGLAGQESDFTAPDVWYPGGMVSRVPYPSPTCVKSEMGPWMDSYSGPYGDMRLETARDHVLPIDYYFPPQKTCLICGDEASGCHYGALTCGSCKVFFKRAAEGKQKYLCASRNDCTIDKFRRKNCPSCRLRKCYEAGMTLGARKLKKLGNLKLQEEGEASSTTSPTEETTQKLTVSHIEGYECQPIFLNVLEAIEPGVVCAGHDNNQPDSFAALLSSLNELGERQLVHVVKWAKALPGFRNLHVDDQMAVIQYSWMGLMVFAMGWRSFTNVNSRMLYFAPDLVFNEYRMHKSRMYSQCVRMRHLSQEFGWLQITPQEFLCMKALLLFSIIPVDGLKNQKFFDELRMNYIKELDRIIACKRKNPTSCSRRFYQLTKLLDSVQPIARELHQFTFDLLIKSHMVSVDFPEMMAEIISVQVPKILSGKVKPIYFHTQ
How it was run: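 Steps: seed MDA-kb2 cells, incubate 5 hr at 37C; pin-transfer compounds in DMSO; add R1881 to 0.5 nM final; incubate 16 hr; add ONE-Glo, wait 30 min at room temperature; read luminescence.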
% is set by controls: 0 for no effect and ±100 for the full control effect.

Nc1[nH]c(=O)ncc1F
inactive: outcome [1] | Potency [2] | Potency [3] | Potency [4] | Potency [5] | outcome [6] | Potency [7] | Potency [8] | Potency [9] | Potency [10] | Potency [11] | outcome [12] | outcome [13] | outcome [14] | Potency [15] | Potency [16] | Potency [17] | outcome [18]

Cc1nccn1CC1CCc2c(c3ccccc3n2C)C1=O (stereo unspecified)
inactive: outcome [1] | Potency [2] | Potency [3] | Potency [4] | Potency [5] | outcome [6] | Potency [7] | Potency [8] | Potency [9] | Potency [10] | Potency [11] | outcome [12] | outcome [13] | outcome [14] | PLD induction [15] -0.746% [at 7.66 µM] and -2.67% [at 3.15 µM] | Potency [16] | outcome [19] | Potency [17] | outcome [18]

CCN1CCCC(OC(=O)C(c2ccccc2)c2ccccc2)C1 (stereo unspecified)
inactive: outcome [1] | Potency [2] | Potency [3] | Potency [4] | Potency [5] | outcome [6] | Potency [7] | Potency [8] | Potency [9] | Potency [10] | Potency [11] | outcome [12] | outcome [13] | outcome [14] | Potency [15] | Potency [16] | outcome [19] | Potency [17] | outcome [18]

O=C(O)c1ccc[n+]([O-])c1
inactive: outcome [1] | Potency [2] | Potency [3] | Potency [4] | Potency [5] | outcome [6] | Potency [7] | Potency [8] | Potency [9] | Potency [10] | Potency [11] | outcome [12] | outcome [13] | Potency [20] | outcome [14] | Potency [15] | Potency [16] | outcome [19] | Potency [17] | outcome [18]

CC(C)[N+](C)(C)CC(O)COc1cccc2ccccc12 (stereo unspecified)
inactive: outcome [1] | Potency [2] | Potency [3] | Potency [4] | Potency [5] | outcome [6] | Potency [7] | Potency [8] | Potency [9] | Potency [10] | Potency [11] | outcome [12] | outcome [13] | outcome [14] | Potency [15] | outcome [19] | Potency [17] | outcome [18]

C=CCn1c(=O)n([C@@H]2O[C@H](CO)[C@@H](O)[C@H]2O)c2nc(N)[nH]c(=O)c21
inactive: outcome [1] | Potency [2] | Potency [3] | Potency [4] | Potency [5] | outcome [6] | Potency [7] | Potency [8] | Potency [9] | Potency [10] | Potency [11] | outcome [12] | outcome [13] | Potency [20] | outcome [14] | Potency [15] | Potency [16] | outcome [19] | outcome [18]

CCCC(C)CO (stereo unspecified)
inactive: outcome [1] | Potency [2] | Potency [3] | Potency [4] | Potency [5] | outcome [6] | Potency [7] | Potency [8] | Potency [9] | Potency [10] | Potency [11] | outcome [12] | outcome [13] | Potency [20] | outcome [19] | Potency [17] | outcome [18]

CC(C)c1ccc2oc3nc(N)c(C(=O)O)cc3c(=O)c2c1
inactive: outcome [1] | Potency [2] | Potency [3] | Potency [4] | Potency [5] | outcome [6] | Potency [7] | Potency [8] | Potency [9] | Potency [10] | Potency [11] | outcome [12] | outcome [13] | Potency [20] | outcome [14] | Potency [15] | Potency [17] | outcome [18]
active: Potency [16] 0.266 µM

O=C1CC2(CCCC2)CC(=O)N1
inactive: outcome [1] | Potency [2] | Potency [3] | Potency [4] | Potency [5] | outcome [6] | Potency [7] | Potency [8] | Potency [9] | Potency [10] | Potency [11] | outcome [12] | outcome [13] | Potency [20] | outcome [14] | Potency [16] | outcome [19] | Potency [17] | outcome [18]

CC(C)[C@H](N)C(=O)OCCOCn1cnc2c(=O)[nH]c(N)nc21
inactive: outcome [1] | Potency [2] | Potency [3] | Potency [4] | Potency [5] | outcome [6] | Potency [7] | Potency [8] | Potency [9] | Potency [10] | Potency [11] | outcome [12] | outcome [13] | outcome [14] | Potency [15] | Potency [16] | outcome [19] | Potency [17] | outcome [18]

Cc1cc(C)cc(OCC2CNC(=O)O2)c1 (stereo unspecified)
inactive: outcome [1] | Potency [2] | Potency [3] | Potency [4] | Potency [5] | outcome [6] | Potency [7] | Potency [8] | Potency [9] | Potency [10] | Potency [11] | outcome [12] | outcome [13] | outcome [14] | Potency [15] | Potency [16] | outcome [19] | Potency [17] | outcome [18]

Cn1ccc2cc3c(cc21)CCN3C(=O)Nc1cccnc1
active: Potency [16] 11.6 µM
inactive: activity change, negative = cytotoxicity [1] -0.254% [at 15.8 µM] | cytotoxicity increase [2] 1.72% [at 15.8 µM] | cytotoxicity [3] -1.51% [at 15.8 µM] | cytotoxicity increase [4] -9.84% [at 15.8 µM] | cytotoxicity increase [5] -5.84% [at 15.8 µM] | activity change, negative = cytotoxic [6] -4.07% [at 15.8 µM] | activity change, negative = cytotoxicity [7] -8.85% [at 15.8 µM] | activity change, negative = cytotoxicity [8] -3.76% [at 15.8 µM] | activity change [9] -2.95% [at 15.8 µM, hits give high values] | activity change, negative = cytotoxicity [10] -0.377% [at 15.8 µM] | cytotoxicity increase [11] -6.36% [at 15.8 µM] | activity change, negative = cytotoxicity [12] -4.26% [at 19 µM] | viability change, negative = cytotoxic [13] -1.94% [at 19 µM] | activity change, negative = inhibition [14] 76.4% [at 19 µM] | Potency [15] | viability change, negative = cytotoxic [18] 4.69% [at 19 µM]

CCc1cc(S(=O)(=O)O)c2cc(C(C)C)cccc1-2
inactive: outcome [1] | Potency [2] | Potency [3] | Potency [4] | Potency [5] | outcome [6] | Potency [7] | Potency [8] | Potency [9] | Potency [10] | Potency [11] | outcome [12] | outcome [13] | outcome [14] | PLD induction [15] -3.58% [at 7.66 µM] | Potency [16] | outcome [19] | Potency [17] | outcome [18]

CC1CCN(CCCC(=O)c2ccc(F)cc2)CC1
inactive: outcome [1] | Potency [2] | Potency [3] | Potency [4] | Potency [5] | outcome [6] | Potency [7] | Potency [8] | Potency [9] | Potency [10] | Potency [11] | outcome [12] | outcome [13] | outcome [14] | Potency [15] | Potency [16] | outcome [19] | Potency [17] | outcome [18]
